This is part of a sample that, as a whole, favours compounds with a hit. Of some 79,000 tested, about 15% had one in any assay. Active and inactive are the calls of the source. No stated cut-off is given here; in the data, active means growth inhibition above about 70%; inactive means the rest.
How the values were obtained:
[1] = NCI Yeast Anticancer Drug Screen. Data for the rad52 strain (AID 147);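 further: 0% = growth of vehicle-treated control cultures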; settings: S. cerevisiae rad52 mutant growth inhibition, active compounds read high
How it was run: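 Measured: yeast growth inhibition. System: strain with a defined DNA damage repair alteration. Reference: vehicle-treated control cultures.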

[2] = NCI Yeast Anticancer Drug Screen. Data for the wt1 strain (AID 149);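 further: 0% = growth of vehicle-treated wt1 cultures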; settings: S. cerevisiae wt1 strain (SPY 50644) growth inhibition, active compounds read high
How it was run: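 Measured: growth of wt1 yeast under compound versus vehicle treatment, reported as inhibition.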

[3] = NCI Yeast Anticancer Drug Screen. Data for the rad50EPP+ strain (AID 151);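 further: 0% = growth of vehicle-treated control cultures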; settings: S. cerevisiae rad50 mutant strain, active compounds read high
How it was run: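 One strain with a rad50 alteration (rad50EPP+) was compound-treated, its growth then compared to that of vehicle controls.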

[4] = NCI Yeast Anticancer Drug Screen. Data for the rad50 strain (AID 155);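 further: 0% = growth of vehicle-only cultures of the same strain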; settings: S. cerevisiae rad50 strain growth inhibition, active compounds read high
How it was run: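 Growth of the mutant yeast was measured after compound exposure and referenced to vehicle-treated cultures.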

[5] = NCI Yeast Anticancer Drug Screen. Data for the mec2-1 strain (AID 157); settings: S. cerevisiae mec2-1 strain, active compounds read high
How it was run: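 Test agents were screened against the mec2-1 yeast strain, with defined DNA repair or cell cycle alteration. Growth was scored as inhibition against vehicle-only controls.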

[6] = NCI Yeast Anticancer Drug Screen. Data for the rad14 strain (AID 159);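 further: 0% = growth of vehicle-treated control cultures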; settings: S. cerevisiae rad14 strain growth inhibition, active compounds read high
How it was run: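 Here, inhibition of yeast growth was measured after compound exposure, using a strain with a genetic defect in DNA damage repair and vehicle-treated cultures as the reference.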

[7] = NCI Yeast Anticancer Drug Screen. Data for the sgs1 mgt1 strain (AID 161);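 further: 0% = growth of cultures given vehicle only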; settings: S. cerevisiae sgs1 mgt1 strain, active compounds read high
How it was run: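 Inhibition of yeast growth, normalised to vehicle-treated controls, is reported for a strain bearing genetic alterations in DNA damage repair.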

[8] = at 5.0 µM (retest, dose inferred, filed as 0.5)
[9] = at 50.0 µM (retest, dose inferred, filed as 5.0)

Measured: growth inhibition

CCCCC(=O)c1c(O)nc2sccn2c1=O
inactive: [1]; at 1.2 µM 8% | [1]; at 3.7 µM 18% | [1]; at 11.0 µM 64% | [2]; at 1.2 µM 25% | [2]; at 3.7 µM 29% | [2]; at 11.0 µM 52% | [3]; at 1.2 µM 2% | [3]; at 3.7 µM 7% | [3]; at 11.0 µM 58% | [4]; at 1.2 µM 14% | [4]; at 3.7 µM 31% | [4]; [8] 30% | [5]; at 1.2 µM 22% | [5]; at 3.7 µM 17% | [5]; [8] 10% | [6]; at 1.2 µM 22% | [6]; at 3.7 µM 68% | [7]; [8] 5% | [7]; [9] 28%
active: [1]; at 33.0 µM 96% | [1]; at 100.0 µM 98% | [2]; at 33.0 µM 94% | [2]; at 100.0 µM 98% | [3]; at 33.0 µM 94% | [3]; at 100.0 µM 95% | [4]; at 11.0 µM 82% | [4]; at 33.0 µM 97% | [4]; [9] 85% | [4]; at 50.0 µM 85.4% | [4]; at 100.0 µM 98% | [5]; at 11.0 µM 82% | [5]; at 33.0 µM 97% | [5]; [9] 88% | [5]; at 50.0 µM 85.3% | [5]; at 100.0 µM 98% | [6]; at 11.0 µM 98% | [6]; at 33.0 µM 98% | [6]; at 100.0 µM 98% | [7]; at 50.0 µM 89.2%
